According to PubChem BioAssay (Tox21):
Results filed as inconclusive are left out. Active and inactive are the calls of the source. The call rests on the fitted dose curve; in most records, active means well fitted curve in the direction sought with a large enough effect in the repeat runs; inconclusive means weak or mixed curves; inactive means no such curve, though single readings can be large; an effect the other way counts as inactive or inconclusive.

Assays:
[1] = qHTS RealTime-Glo MT Cell Viability Assay in HEK293 cells - 32 hour (AID 1224868); further: top concentration of the series differs between compounds; nearly all actives have a fitted effect of over 50% in size
Outline: (§1)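 HEK293 cells seeded with NanoLuc/prosubstrate reagent, rested 5 h at 37 C, then dosed and kept at 37 C up to 40 h. Nonlytic real-time luminescence from viable cells read at 0, 8, 16, 24, 32 and 40 h.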

[2] = A CellTox Green Cytotoxicity Assay to monitor cytotoxicity in HEK293 cells - 0 hour (AID 1224869); further: nearly all actives have a fitted effect of over 50% in size
Outline: (§2)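 Tox21 screen in HEK293: membrane-impermeant cyanine dye fluoresces on binding dead-cell DNA; compound pinned 5 h post-seeding, plates held at 37 C, signal read repeatedly through 40 h.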

[3] = qHTS RealTime-Glo MT Cell Viability Assay in HepG2 cells - 40 hour (AID 1224870); further: nearly all actives have a fitted effect of over 50% in size
Outline: (§3)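 Real-time viability: cells seeded at 600 per well together with NanoLuc and cell-permeant prosubstrate, compounds added after 5 h incubation. Luminescence tracked at 0, 8, 16, 24, 32 and 40 h of exposure.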

[4] = A CellTox Green Cytotoxicity Assay to monitor cytotoxicity in HEK293 cells - 40 hour (AID 1224871); further: nearly all actives have a fitted effect of over 45% in size
Outline: as §2

[5] = qHTS RealTime-Glo MT Cell Viability Assay in HEK293 cells - 16 hour (AID 1224872); further: top concentration of the series differs between compounds; nearly all actives have a fitted effect of over 50% in size
Outline: as §1

[6] = qHTS RealTime-Glo MT Cell Viability Assay in HepG2 cells - 8 hour (AID 1224873); further: nearly all actives have a fitted effect of over 55% in size
Outline: as §3

[7] = qHTS RealTime-Glo MT Cell Viability Assay in HEK293 cells - 40 hour (AID 1224874); conditions: RealTime-Glo luminescence, active compounds read low; further: nearly all actives have a fitted effect of over 50% in size
Outline: (§4)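 HEK293 + NanoLuc + prosubstrate, 600 cells/well; 5 h, 37 C/5% CO2; compound 23 nL in DMSO by pintool; 37 C; luminescence read at 0, 8, 16, 24, 32 and 40 h time points.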

[8] = A CellTox Green Cytotoxicity Assay to monitor cytotoxicity in HEK293 cells - 24 hour (AID 1224875); further: series mostly up to about 77 µM; nearly all actives have a fitted effect of over 45% in size
Outline: as §2

[9] = A CellTox Green Cytotoxicity Assay to monitor cytotoxicity in HepG2 cells - 16 hour (AID 1224876); further: nearly all actives have a fitted effect of over 45% in size
Outline: (§5)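 Measurements at 0, 8, 16, 24, 32 and 40 h of treatment captured CellTox Green fluorescence in HepG2 cells that had been co-plated with reagent and preincubated 5 h at 37 C/5% CO2.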

[10] = qHTS RealTime-Glo MT Cell Viability Assay in HepG2 cells - 32 hour (AID 1224877); further: nearly all actives have a fitted effect of over 55% in size
Outline: (§6)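 HepG2 cells (600/well) were dispensed with RealTime-Glo reagents, incubated 5 h at 37 °C, then treated with compounds in DMSO for up to 40 h. Nonlytic NanoLuc luminescence reflecting viable cells was read at each stated time point.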

[11] = A CellTox Green Cytotoxicity Assay to monitor cytotoxicity in HepG2 cells - 24 hour (AID 1224878); further: nearly all actives have a fitted effect of over 45% in size
Outline: as §5

[12] = A CellTox Green Cytotoxicity Assay to monitor cytotoxicity in HepG2 cells - 40 hour (AID 1224879); further: nearly all actives have a fitted effect of over 40% in size
Outline: as §5

[13] = qHTS RealTime-Glo MT Cell Viability Assay in HEK293 cells - 0 hour (AID 1224880)
Outline: as §4

[14] = A CellTox Green Cytotoxicity Assay to monitor cytotoxicity in HEK293 cells - 32 hour (AID 1224881); further: nearly all actives have a fitted effect of over 40% in size
Outline: as §2

[15] = A CellTox Green Cytotoxicity Assay to monitor cytotoxicity in HepG2 cells - 0 hour (AID 1224882); further: nearly all actives have a fitted effect of over 35% in size
Outline: as §5

[16] = A CellTox Green Cytotoxicity Assay to monitor cytotoxicity in HepG2 cells - 32 hour (AID 1224883); further: nearly all actives have a fitted effect of over 50% in size
Outline: as §5

[17] = A CellTox Green Cytotoxicity Assay to monitor cytotoxicity in HEK293 cells - 8 hour (AID 1224884); further: nearly all actives have a fitted effect of over 35% in size
Outline: as §2

[18] = qHTS RealTime-Glo MT Cell Viability Assay in HepG2 cells - 16 hour (AID 1224885); further: nearly all actives have a fitted effect of over 50% in size
Outline: as §6

[19] = qHTS RealTime-Glo MT Cell Viability Assay in HEK293 cells - 24 hour (AID 1224886)
Outline: as §1

[20] = qHTS RealTime-Glo MT Cell Viability Assay in HEK293 cells - 8 hour (AID 1224887)
Outline: as §4
On the % scale 0 is the no-effect control and ±100 the full control effect.

CCCCC(CC)COC(=O)CC#N (centres undefined)
inactive: outcome [1] | outcome [2] | outcome [3] | Potency [4] | outcome [5] | outcome [6] | max response [7] 0.0288% | Potency [8] | Potency [9] | outcome [10] | Potency [11] | Potency [12] | Potency [13] | Potency [14] | Potency [15] | Potency [16] | Potency [17] | outcome [18] | outcome [19] | outcome [20]

CCCCC(O)/C=C(C)/C=C/C=C/C(=O)N1CCCC1=O (centres undefined)
inactive: outcome [1] | outcome [2] | outcome [3] | Potency [4] | outcome [5] | outcome [6] | max response [7] 2.14% | Potency [8] | Potency [9] | outcome [10] | Potency [11] | Potency [12] | Potency [13] | Potency [14] | Potency [15] | Potency [16] | Potency [17] | outcome [18] | outcome [19] | outcome [20]

CC(=O)Oc1ccc(C(C)=O)cc1
inactive: outcome [1] | outcome [2] | outcome [3] | Potency [4] | outcome [5] | outcome [6] | max response [7] -8% | Potency [8] | Potency [9] | outcome [10] | Potency [11] | Potency [12] | Potency [13] | Potency [14] | Potency [15] | Potency [16] | Potency [17] | outcome [18] | outcome [20]

COc1cc(NS(=O)(=O)c2ccc(N)cc2)ncn1
inactive: outcome [1] | outcome [2] | outcome [3] | Potency [4] | outcome [5] | outcome [6] | max response [7] 7.65% | Potency [8] | Potency [9] | outcome [10] | Potency [11] | Potency [12] | Potency [13] | Potency [14] | Potency [15] | Potency [16] | Potency [17] | outcome [18] | outcome [19] | outcome [20]

Nc1cc(S(=O)(=O)O)ccc1O
inactive: outcome [1] | outcome [2] | outcome [3] | Potency [4] | outcome [5] | outcome [6] | max response [7] 14.9% | Potency [8] | Potency [9] | outcome [10] | Potency [11] | Potency [12] | Potency [13] | Potency [14] | Potency [15] | Potency [17] | outcome [18] | outcome [19] | outcome [20]

O=C1c2ccccc2C(=O)N1CO
inactive: outcome [1] | outcome [2] | outcome [3] | Potency [4] | outcome [5] | outcome [6] | max response [7] -6.25% | Potency [8] | Potency [9] | outcome [10] | Potency [11] | Potency [12] | Potency [13] | Potency [14] | Potency [15] | Potency [17] | outcome [18] | outcome [19] | outcome [20]

CN(C)c1ccncc1
inactive: outcome [1] | outcome [2] | outcome [3] | Potency [4] | outcome [5] | outcome [6] | max response [7] -16.5% | Potency [8] | Potency [9] | outcome [10] | Potency [11] | Potency [12] | Potency [13] | Potency [14] | Potency [16] | Potency [17] | outcome [18] | outcome [19] | outcome [20]

CC1(C)C(=O)C(C)(C)C1=O
inactive: outcome [1] | outcome [2] | outcome [3] | Potency [4] | outcome [5] | outcome [6] | max response [7] 6.04% | Potency [8] | Potency [9] | outcome [10] | Potency [11] | Potency [12] | Potency [13] | Potency [14] | Potency [15] | Potency [16] | Potency [17] | outcome [18] | outcome [19] | outcome [20]

CCNC(=O)C(C)OC(=O)Nc1ccccc1 (centres undefined)
inactive: outcome [1] | outcome [2] | outcome [3] | Potency [4] | outcome [5] | outcome [6] | max response [7] -1.79% | Potency [8] | Potency [9] | outcome [10] | Potency [11] | Potency [12] | Potency [13] | Potency [15] | Potency [16] | Potency [17] | outcome [18] | outcome [19] | outcome [20]

CC(C)C(C)C
inactive: outcome [1] | outcome [2] | outcome [3] | Potency [4] | outcome [5] | outcome [6] | max response [7] 5.69% | Potency [8] | Potency [9] | outcome [10] | Potency [11] | Potency [12] | Potency [13] | Potency [14] | Potency [15] | Potency [16] | Potency [17] | outcome [18] | outcome [19] | outcome [20]

CC[N+](C)(CC)CC
inactive: outcome [1] | outcome [2] | outcome [3] | Potency [4] | outcome [5] | outcome [6] | max response [7] 13.2% | Potency [8] | Potency [9] | outcome [10] | Potency [11] | Potency [12] | Potency [13] | Potency [14] | Potency [15] | Potency [16] | Potency [17] | outcome [18] | outcome [19] | outcome [20]

CCC(C)c1nccnc1OC (centres undefined)
inactive: outcome [1] | outcome [2] | outcome [3] | Potency [4] | outcome [5] | outcome [6] | max response [7] 1.32% | Potency [8] | Potency [9] | outcome [10] | Potency [11] | Potency [12] | Potency [13] | Potency [14] | Potency [15] | Potency [16] | Potency [17] | outcome [18] | outcome [19] | outcome [20]

Cc1ccc2cccnc2c1
inactive: outcome [1] | outcome [2] | outcome [3] | Potency [4] | outcome [5] | outcome [6] | max response [7] 20.7% | Potency [8] | Potency [9] | outcome [10] | Potency [11] | Potency [12] | Potency [13] | Potency [14] | Potency [15] | Potency [16] | Potency [17] | outcome [18] | outcome [19] | outcome [20]

Cc1cc(=O)oc2cc(O[C@@H]3SC[C@@H](O)[C@H](O)[C@H]3O)ccc12
inactive: outcome [1] | outcome [2] | outcome [3] | Potency [4] | outcome [5] | outcome [6] | max response [7] -5.1% | Potency [8] | Potency [9] | outcome [10] | Potency [11] | Potency [12] | Potency [13] | Potency [15] | Potency [16] | Potency [17] | outcome [18] | outcome [19] | outcome [20]
